Reference: PMC5540273 (PLoS ONE, 2017)

Assays:
Conditions in all cases: concentration: 1 μM, replicates: in singlicate; n = 1
[1] = tested on: SGK2
[2] = tested on: SGK3
[3] = tested on: SGK
[4] = tested on: SIK2
[5] = tested on: SIK
[6] = tested on: SLK
[7] = tested on: T1, SNARK
T1 construct: gene NUAK2

[8] = tested on: SNRK
[9] = tested on: SRC
[10] = tested on: SRMS
[11] = tested on: SRPK1
[12] = tested on: SRPK2
[13] = tested on: SRPK3
[14] = tested on: STK16
[15] = tested on: STK33
[16] = tested on: STK35
[17] = tested on: STK36
[18] = tested on: STK39
[19] = tested on: SYK
[20] = tested on: SgK110
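Further: KINOMEscan kinase panel screen.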

| SMILES | %Inh [1] [%] | %Inh [2] [%] | %Inh [3] [%] | %Inh [4] [%] | %Inh [5] [%] | %Inh [6] [%] | %Inh [7] [%] | %Inh [8] [%] | %Inh [9] [%] | %Inh [10] [%] | %Inh [11] [%] | %Inh [12] [%] | %Inh [13] [%] | %Inh [14] [%] | %Inh [15] [%] | %Inh [16] [%] | %Inh [17] [%] | %Inh [18] [%] | %Inh [19] [%] | %Inh [20] [%] |
| --- | --- | --- | --- | --- | --- | --- | --- | --- | --- | --- | --- | --- | --- | --- | --- | --- | --- | --- | --- | --- |
| Fc1cccc(CSc2nnc(-c3ccc4c(c3)CCO4)o2)c1 | 24 | 9 | 8 | 0 | 12 | 5 | 12 | 10 | 5 | 0 | 1 | 0 | 16 | 0 | 6 | 0 | 16 | 16 | 0 | 13 |
| COc1ccc(CNC(=O)NC2CCN(c3ccnc(Nc4ccc(F)cc4)n3)C2)cc1 (stereo not drawn) [GSK1379706] | 0 | 0 | 0 | 0 | 13 | 9 | 0 | 0 | 0 | 0 | 0 | 80 | 21 | 19 | 14 | 0 | 27 | 13 | 34 | 0 |
| Cc1ccccc1COc1cc(-n2cnc3cc(Cl)ccc32)sc1C(N)=O [GW813349] | 6 | 1 | 0 | 0 | 4 | 73 | 4 | 3 | 0 | 0 | 10 | 34 | 10 | 0 | 30 | 0 | 30 | 0 | 9 | 0 |
| COC(=O)c1c(-c2ccccc2)c2cc(C)ccc2c(=O)n1Cc1ccccc1 | 0 | 0 | 0 | 0 | 3 | 0 | 0 | 0 | 0 | 0 | 0 | 0 | 0 | 19 | 0 | 0 | 1 | 0 | 0 | 12 |
| COc1cc2ncn(-c3cc(OCc4ccncc4Br)c(C(N)=O)s3)c2cc1OC [GW854278] | 3 | 16 | 4 | 6 | 26 | 95.9 | 0 | 0 | 0 | 0 | 44 | 0 | 28 | 14 | 6 | 0 | 1 | 0 | 20 | 0 |
| Cn1c(=O)c(F)c(Nc2ccc(I)cc2F)c2c(=O)n(OC[C@H](O)CO)cnc21 | 3 | 0 | 0 | 0 | 4 | 0 | 0 | 0 | 11 | 0 | 15 | 13 | 7 | 14 | 0 | 0 | 9 | 32 | 20 | 0 |
| CCC(=O)c1c(-c2ccccc2)c2cc(Cl)ccc2c(=O)n1Cc1ccc(C(=O)O)cc1 | 6 | 0 | 1 | 7 | 0 | 0 | 0 | 0 | 0 | 0 | 0 | 10 | 0 | 0 | 0 | 0 | 0 | 23 | 0 | 49 |
| COc1ccc(Nc2nccc(N3CCC(NS(=O)(=O)c4ccc(NC(C)=O)cc4)C3)n2)cc1 (stereo not drawn) [GSK1379729] | 14 | 0 | 10 | 18 | 2 | 18 | 2 | 9 | 6 | 0 | 35 | 0 | 63 | 19 | 10 | 14 | 3 | 2 | 35 | 4 |
| C[C@@H]1CC[C@H](C(=O)NC2CCCCC2)CN1c1cc(-c2ccc3c(N)n[nH]c3c2)nc(N)n1 [GSK2291363] | 0 | 13 | 0 | 3 | 29 | 20 | 31 | 0 | 3 | 11 | 77 | 5 | 36 | 21 | 57 | 0 | 0 | 0 | 37 | 0 |
| OCCCNc1nccc(-c2c(-c3cccc(C(F)(F)F)c3)nn3cc(C(F)(F)F)ccc23)n1 [GW630813] | 0 | 6 | 0 | 0 | 0 | 4 | 0 | 0 | 0 | 0 | 7 | 2 | 0 | 8 | 0 | 0 | 55 | 0 | 0 | 0 |
| CCn1c(-c2ccoc2)nc2cnccc21 [SB-733887] | 5 | 4 | 12 | 0 | 0 | 25 | 0 | 0 | 0 | 0 | 41 | 18 | 0 | 1 | 0 | 0 | 0 | 0 | 26 | 0 |
| CCC(=O)c1c(-c2ccccc2)c2cc(Cl)ccc2c(=O)n1Cc1cc(S(C)(=O)=O)n(CCC(C)(C)O)n1 | 4 | 0 | 4 | 7 | 11 | 21 | 1 | 27 | 0 | 0 | 3 | 53 | 11 | 1 | 8 | 15 | 11 | 0 | 25 | 9 |
| Cl.NS(=O)(=O)c1cccc(Nc2cc(-c3ccc(F)cc3)n[nH]2)c1 [GW824645] | 100 | 0 | 22 | 3 | 0 | 0 | 0 | 0 | 1 | 31 | 0 | 0 | 2 | 18 | 0 | 0 | 0 | 0 | 3 | 0 |
| CCS(=O)(=O)c1ccc(OC)c(Nc2ncc(-c3ccc(F)cc3)o2)c1.Cl [GW591947] | 2 | 0 | 0 | 0 | 2 | 6 | 0 | 0 | 0 | 0 | 30 | 0 | 0 | 1 | 12 | 0 | 0 | 11 | 48 | 0 |
| COc1cc(Nc2ccnc3ccc(C(F)(F)F)cc23)cc(OC)c1OC [GW577382] | 0 | 0 | 10 | 25 | 31 | 24 | 0 | 0 | 36 | 0 | 0 | 0 | 0 | 0 | 15 | 0 | 0 | 16 | 37 | 0 |
